Bioassay records from PubChem.
Most compounds without a hit are left out; they make up all but 4.2% or so of the library.
hgDAF-12 ag: activates the H. glycines DAF-12 receptor ligand-binding domain; HEK293 GAL4-hgDAF12 UAS-luciferase reporter, agonist luminescence; normalized to butyrate control; activation, % at 6.8 µM; actives 1.8% (n = 370,000); AID 687014;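 active = activation above a cutoff set at the mean of all screened compounds plus 3 SD, cut at about 10% in these data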
hcDAF-12 act: activators of H. contortus DAF-12 nuclear receptor | activation, % at 6.8 µM | HEK293 hcDAF-12 lit1-tk-luc reporter, luminescence; 0% DMSO, 100% Δ7-dafachronic acid | actives 1.4% (n = 370,000) | AID 652067;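 active = activation above the mean of all tested compounds plus 3 SD, cut at about 5.5% in these data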
SMARCA2 act: activators of SMARCA2 function; MG213 cells, MMTV-luciferase reporter, dexamethasone, overnight; activation, % at 9.1 µM; actives 1% (n = 370,000); AID 652017; in the data active = activation above about 7.8%
ssDAF12 agonist: activates DAF-12 receptor from parasite S. stercoralis; AID 652126; actives 1% (n = 370,000); activation, % at 6.8 µM; HEK293 ssDAF-12/GRIP1 lit1-tk-luc reporter, luminescence; % of 3 µM dafachronic acid response;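 active = activation above the mean over all tested compounds plus 3 SD, cut at about 0.9% in these data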
DAX1 StAR inh: blocks DAX1 repression of SF-1 activated StAR promoter | HEK293T StAR-luciferase reporter, SF-1/DAX-1 repression relief | inhibition, % at 6.8 µM | actives 1.1% (n = 370,000) | AID 652010;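 active = inhibition above the mean over all tested compounds plus 3 SD, cut at about 3.6% in these data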;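 note: higher inhibition means more luminescence from relief of DAX-1 repression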
Each line names hits and unclear results; the compound was inactive in the other large screens.

CCc1cc2c(nc1CC)CCCN2S(=O)(=O)c1ccccc1C	none
CCc1c(O)nc(SCC(=O)c2ccccc2)n(-c2ccccc2)c1=O	none
C[C@@H]1CNCCN1c1ccc(N2CCN(Cc3ccccc3)[C@@H](C)C2)c(C#N)c1	none
Cc1ccc(-c2csc(NC(=O)C3=COCCO3)n2)cc1	none
COC(=O)[C@]12CCCCC=C1N(CCc1ccc(OC)c(OC)c1)C(=O)[C@H](CC(=O)NCCC(C)C)C2	none
COc1ccc(S[C@]2(C(=O)N3CCOCC3)CC(=O)N(S(=O)(=O)c3ccc(F)cc3)[C@@H]2c2ccc(OC)cc2)cc1	none
Cn1c(=O)c2c(ncn2CC(=O)OCC(=O)Nc2cc(Cl)ccc2C#N)n(C)c1=O	hcDAF-12 act 6.0
CCOC(=O)N1CCN(C(=O)C[C@H]2C[C@@]3(C(=O)OC)C(=C[C@H](C(C)(C)C)O[C@@H]3C)N(Cc3ccc4c(c3)OCO4)C2=O)CC1	none
NC(=O)c1cnn(-c2cc(Oc3ccccc3)ncn2)c1N	DAX1 StAR inh 3.7
O=Cc1nc(Nc2cc(F)cc(F)c2)nc(NC2CCCC2)n1	none (no result: SMARCA2 act, DAX1 StAR inh)
COc1ccc(CCNC(=O)c2c(N)[nH]c(C(=O)c3ccccc3)c2-c2ccc(N(C)C)cc2)cc1	none (no result: SMARCA2 act, DAX1 StAR inh)
COc1ccc(CN2C[C@H](COCc3ccccc3)Oc3cccc(F)c3S2(=O)=O)cc1	none
CCN(CC)CCn1c2c(c(SCC(=O)Nc3nc4ccccc4s3)nc1=O)CCC2	hcDAF-12 act 5.8
COCCCNC(=S)NNC(=O)c1ccc(C(C)(C)C)cc1	none
CC(C)(C)NC(=S)NNC(=O)c1ccc2ncccc2c1	hgDAF-12 ag 11.3, DAX1 StAR inh 3.8
CCN(CC)c1ccc2cc(C(C)=O)c(=O)oc2c1	none
Cc1nc2sc3c(c2c(=O)o1)CCCC3	ssDAF12 agonist 1.0
COc1ccc(S(=O)(=O)N2CCCCC2)cc1NC(=O)c1[nH]c(C)c(C(C)=O)c1C	hcDAF-12 act 6.2, ssDAF12 agonist 0.9
CC1NC(=O)c2cc3ccccc3cc2-n2c1nc1cc(F)ccc1c2=O (stereo not drawn)	ssDAF12 agonist 1.8
CCc1nccn1CC(=O)c1ccc(O)c(O)c1	none (no result: SMARCA2 act, DAX1 StAR inh)
CC(C)(C)c1csc(NC(=O)Nc2ccccc2)n1	hgDAF-12 ag 12.4
CC(C)C[C@H]1CNC(=O)C(=O)N1C[C@@H]1CCCN1C[C@H](Cc1ccccc1)N1C[C@H](CC(C)C)N(CC2CCCCC2)C(=O)C1=O	none
N/C(=N\OC(=O)c1ccccc1[N+](=O)[O-])c1ccccn1	hgDAF-12 ag 10
O=C(NCc1ccccc1)c1ccc(Cl)c(NC2=NC3CS(=O)(=O)CC3S2)c1 (stereo not drawn)	none
C=CCn1c(COc2ccccc2)nnc1SCC(=O)Nc1ccc(Oc2ccccc2)cc1	none
COc1ccc(OC)c(NC(=O)NC2CCCCCCC2)c1	none
Cc1nc(-c2ccc(C(=O)Nc3cccc(Br)c3)cc2)cs1	hgDAF-12 ag 10.9
COc1ccc(Cc2c(-c3ccc(C)cc3)nc3c(C)cc(Br)cn23)c(C)c1	ssDAF12 agonist 1.1
O=C(NCc1ccccc1C(F)(F)F)c1cccc2c1C(=O)c1ccc(N3CCC(N4CCCCC4)CC3)cc1S2(=O)=O	SMARCA2 act 19.6
COc1cc(-c2nnc(-c3cccs3)o2)cc(OC)c1OC	none
CCC1=NN=C(c2ccc(F)cc2)C(c2c[nH]c3ccccc23)N1O (stereo not drawn)	ssDAF12 agonist 0.9
O=C(c1ccc(CSc2nc3ccncc3[nH]2)cc1)N1CCCCCC1	hgDAF-12 ag 12.7
Cc1cc(C(=O)N/N=C/c2ccc([N+](=O)[O-])cc2)c(C)o1	hgDAF-12 ag 11.0
Cc1ccc(-c2cc(C(=O)NN=Cc3ccc(N(C)C)cc3)[nH]n2)cc1C	none
O=C(NCCc1ccccc1)C(=Cc1ccc(C(=O)O)cc1)C(=O)NCCc1ccccc1	none
COc1cccc(C2CC(=O)N3CN(c4ccccc4F)CSC3=C2C#N)c1 (stereo not drawn)	none
O=C(Nc1ccccc1)N(O)c1ccc(Cl)cc1	ssDAF12 agonist 1.6
COC(=O)C1=C(C)N(Cc2ccccc2C(F)(F)F)C(=NCc2ccc(OC)cc2)NC1c1cccc(F)c1 (stereo not drawn)	none
Cc1cc(NC(=O)c2cccs2)ncc1NC(=O)C(C)C	hgDAF-12 ag 11
O=C(N[C@H](C(=O)N1CCC[C@H]1C(=O)NC1CCCC1)C1CCCCC1)c1nccs1	none
Cc1ccc(NC2Sc3ccccc3NC2=O)cc1 (stereo not drawn)	hgDAF-12 ag 15, ssDAF12 agonist 1.0
CC(C)c1c(Cl)c(O)c(-c2ccccc2)c(=O)n1-c1ccc(F)cc1	hcDAF-12 act 5.7
O=C(Nc1ccc(NC(=O)C2CCCCC2)nc1)c1ccccn1	hgDAF-12 ag 12.2
CCOC(=O)c1sc(NC(=O)CN2CCN(c3ccc(OC)cc3)CC2)nc1C	ssDAF12 agonist 1.8
COc1cc(C=O)ccc1OCc1ccc(Cl)nc1	hgDAF-12 ag 11.4
Cc1ccc(Nc2nc(COC(=O)C3CC3)cs2)cc1	hgDAF-12 ag 10.9
Cc1cc(C)n(-c2ncnc3sc4c(c23)CC(C)CC4)n1 (stereo not drawn)	none
Cc1ccc2nc(SCC(=O)Nc3ccc4[nH]c(=O)[nH]c4c3)[nH]c2c1	ssDAF12 agonist 1.0
O=C(c1cc2ccccc2o1)N1CCN(Cc2nc3ccccc3s2)CC1	hcDAF-12 act 6.2
S=C(NCc1ccccn1)Nc1ccccc1Cl	hcDAF-12 act 5.6
COc1ccc(NS(=O)(=O)c2cccc(C(=O)NNC(=O)CNC(=O)c3ccc(C)cc3)c2)cc1	none
CC(=O)C1=C(C)NC(SCC(=O)c2ccc(Cl)cc2)=C(C#N)C1CC(C)C (stereo not drawn)	none
CCn1c(CNC(=O)Cc2ccc(OC)cc2)n[nH]c1=S	DAX1 StAR inh 4.1
Cc1ccc(Nc2ncc3c(n2)CC(C)(C)CC3=O)cc1	hgDAF-12 ag 13
Cc1ccc(NC(=O)NCC2CCN(Cc3cccc(Cl)c3)CC2)cc1Cl	ssDAF12 agonist 1.7
COc1ccc(C(=O)Nc2nnc(Cc3ccc(OC)c(OC)c3)s2)c(OC)c1	none
Cc1ccc2nc(-c3ccc(NC(=S)NC(=O)CC(C)C)cc3)sc2c1	none
O=C(c1ccccc1)N(CCCn1ccnc1)C(c1ccccc1)c1nc2ccccc2[nH]1 (stereo not drawn)	DAX1 StAR inh 3.6
Cc1cc(/C(N)=N/OC(=O)c2ccc(Cl)cc2)no1	hgDAF-12 ag 11
COCCn1c(-c2ccco2)nc2nc3ccccc3nc21	none
C[C@@H]1CN([C@@H](C)CO)C(=O)c2cc(C#CC(C)(C)O)cnc2O[C@@H]1CN(C)C(=O)c1ccccc1F	none
Cc1ncoc1C(=O)Nc1ncc([N+](=O)[O-])s1	hgDAF-12 ag 12
CC(=O)Nc1cncc(-c2cnn(CC(C)C)c2)n1	none
O=S(=O)(NCc1cn(Cc2ccccc2)nn1)c1ccccc1Br	none
O=C(NCC1CC1(Cl)Cl)Nc1ccc(Cl)c(Cl)c1 (stereo not drawn)	hgDAF-12 ag 10.7
CC1(C)OC(C)(C)C(=N/O)/C1=N\N	none
